For 18 molecules, growth results are on record in PubChem BioAssay (NCI).

What all share (experiment): NCI-60 one-dose screen, 48 h (100 = growth as untreated, 0 = no growth, -100 = all killed)
In assay [1] the test system is HCT-15 colon. The conditions noted are these: 10 µM.
Assay [2] concerns SNB-75 CNS. To be noted: 10 µM.
Assay [3] concerns SNB-19 CNS. To be noted: 10 µM.
For assay [4], the system named is PC-3 prostate. To be noted: 10 µM.
Assay [5] deals with UACC-62 melanoma. To be noted: 10 µM unless noted.
Assay [6] deals with SK-MEL-28 melanoma. To be noted: 10 µM.
Assay [7] deals with U251 CNS. The conditions noted are these: 10 µM.
Assay [8] concerns SK-MEL-5 melanoma. To be noted: 10 µM.
The subject of assay [9] is LOX IMVI melanoma. To be noted: 10 µM.
Assay [10] has as its system HT29 colon. The conditions noted are these: 10 µM.

The structures appear in SMILES notation. About 83,000 compounds went through this panel and 20% of them were active in at least one assay; those are over-represented in the sample as a whole.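 Cells were grown in 96-well plates and exposed to the test compound at a single concentration for 48 hours; results are reported as percent growth, with values below 10 considered active.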 A number with no mark means an inactive call. Activity calls are given as the source filed them.

Take `COc1ccc(/C(C#N)=C2C=C/C(=N/O)c3ccccc3\2)cc1`: the growth in assay [1] is 7.28% (active); in assay [2], 23.4%; in assay [3], 61.7%; in [4], 12.8%; in assay [5] it was 6.75% (active); in [6], 46.5%.
On to `FC(F)(F)c1ccc2c(c1)N(CCCN1CCN(C3CC3)CC1)c1ccccc1S2`, for which the growth in [1] was 68.7%; in assay [3], 43%; in assay [7], 25.8%; in [4] it was 48.5%; in assay [8], 81%; in [5] it was 54%. In addition, the growth in assay [9] is 37.6%; in assay [6], 93.8%.
In the case of `O=C(OCC(O)C1OC(c2ccccc2)OC(COC(=O)c2ccccc2)C1O)c1ccccc1` (stereo unspecified), the growth in assay [1] is 96.6%; in [2], 77.4%; in assay [3], 94.2%; in assay [4] it was 83.5%; in assay [8], 97.1%; in assay [5], 108%. Further, the values for the growth in [9] and in [6] were 108% and 104%, respectively.
`CCOC(=O)CSc1c([N+](=O)[O-])ncn1C`: the growth in assay [1] was 93.7%; in [2] it was 98.4%; in assay [3], 99.6%; in assay [7], 97.9%; in assay [4], 106%; in [8], 96.2%. Further, the values for the growth in assay [5], in assay [9] and in assay [6] were 97.8%, 97.7% and 92.6%, respectively.
Take `COc1ccc(/C=C/c2cccc[n+]2C)cc1`: the growth was 99.1% in [1]; 83.2% in assay [2]; 95.1% in assay [3]; 77.6% in assay [7]; 105% in [8]; 114% in assay [5]. Moreover, the growth is 94.2% in assay [9] and 109% in assay [6].
Take `CCCCCCCCCCC1CO1` (stereo unspecified): the growth in assay [10] is 108%; in assay [2], 94%; in [3] it was 103%; in [7], 97.8%; in assay [4], 102%; in assay [8], 100%. Besides, the growth in assay [5] is 112%; in assay [9] it was 102%; in assay [6], 98.4%.
Take `Cc1ccc(/C=C2\SC(=S)N(c3ccc(F)cc3)C2=O)o1`: the growth in assay [1] was 88.1%; in assay [2], 24.7%; in [7] it was 61%; in [4] it was 96.1%; in [5], 85.2%; in assay [9], 68.8%. In assay [6], the growth was 100%.
Take `COC(=O)C(O)c1ccccc1` (stereo unspecified): the growth in assay [10] is 122%; in [2], 93%; in assay [3] it was 102%; in assay [7], 104%; in assay [4], 94.6%; in [8], 104%. Moreover, the growth in assay [5] was 94.1%; in [9] it was 107%; in [6], 103%.
Regarding `C/C(=C\c1cc(Cl)ccc1OCC(=O)O)[N+](=O)[O-]`, the growth is 101% in assay [1]; 112% in assay [2]; 117% in [3]; 102% in assay [7]; 111% in assay [8]; 109% in [5]. Moreover, the figures for the growth in [9] and in assay [6] were 88.6% and 118%, respectively.
Regarding `CC(=O)OC1CC2C(C)(C)OC3CC(=O)OCC32C2CCC3(C)C(=CCC3c3ccoc3)C12C` (stereo unspecified), the growth in assay [1] is 108%; in assay [2], 97%; in assay [3], 101%; in assay [7], 107%; in assay [8] it was 92.5%; in assay [5] it was 72.1%. Besides, the growth in assay [9] was 98.4%; in assay [6], 86.9%.
Consider `COc1ccc(C(O)c2ccccc2)cc1` (stereo unspecified), for which the growth in assay [1] is 100%; in assay [2] it was 96.1%; in assay [3], 105%; in [7], 94.1%; in assay [4], 94.7%; in assay [5], 95.3%. Moreover, the growth in assay [9] is 86.2%; in assay [6], 105%.
Consider `CCOC(=O)C(C#N)Cc1ccccc1` (stereo unspecified), for which the growth in assay [10] is 104%; in assay [2] it was 99.1%; in assay [3], 100%; in assay [7] it was 112%; in assay [4] it was 90.2%; in assay [8], 117%. The growth in assay [5] was 111%; in assay [9], 107%; in [6] it was 120%.
As to `CCCNc1ccc(C2=NCCCN2)cc1`, the growth in assay [10] was 96%; in [2], 84.2%; in [3] it was 102%; in assay [7] it was 87.4%; in assay [4], 94.6%; in assay [9], 95.1%. The growth in assay [6] was 114%.
For the molecule `NC(=O)c1ccc(N=C(N)N=C(N)N)cc1`, the growth in [10] is 105%; in assay [2], 91.2%; in assay [3] it was 110%; in [7] it was 101%; in [4] it was 93.1%; in assay [8], 93.6%. The growth is 105% in [5], 100% in assay [9] and 111% in [6].
Turning to `CN(C)c1ccc2oc(=O)c3ccccc3c2c1`, the growth in assay [10] was 86.7%; in assay [2], 57.1%; in assay [3], 81.3%; in assay [7], 94.3%; in assay [8] it was 94.9%; in assay [5], 68.8%. Further, in assay [9], the growth is 88.8%.
`O/N=C/c1ccc(O)cc1O`: the growth was 102% in assay [10]; 89.3% in [2]; 96.6% in assay [3]; 90.6% in assay [7]; 86.4% in assay [4]; 104% in assay [8]. The growth is 96.5% in assay [5], 105% in assay [9] and 107% in [6].
Regarding `CCCCOC(OCCCC)c1ccccc1`, the growth was 102% in [10]; 88.9% in assay [2]; 95.4% in assay [3]; 109% in assay [7]; 98.7% in assay [4]; 103% in assay [8]. For the same molecule, the growth in assay [5] was 97.2%; in assay [9], 92.7%; in assay [6] it was 107%.
Consider `COc1ccc2c(NCCCCCCCCNc3c4ccccc4nc4cc(OC)ccc34)c3ccccc3nc2c1`, for which the growth in assay [2] was -100% (active); in [3], -86.7% (active); in assay [7], -100% (active); in [4], -100% (active); in assay [8], -100% (active); in [5], -100% (active). Also, the growth is -98.6% (active) in assay [9] and -100% (active) in assay [6].
